Hits are enriched below; roughly 13% of the tested compounds scored in any of these assays.
CHX counter – counter-screen for Shiga toxin inhibitors: cycloheximide protein synthesis inhibition; cell reporter, cycloheximide protein synthesis inhibition counterscreen; max response, %; actives 12% (n = 300,000); AID 2314; in the data active means max response mostly above about 13%, no sharp cut-off; inactive means mostly below about 14%; further: read at 38.3 µM for the half of the compounds with a filed dose
Shiga inhibitor – Shiga toxin inhibition | Vero cells, Shiga toxin protein synthesis inhibition reporter | inhibition, % at 38.7 µM | actives 9.2% (n = 290,000); in the data active means inhibition mostly above about 28%, no sharp cut-off; inactive means mostly below about 43%
FMDV inh – blocks foot and mouth disease virus; FMDV antiviral cell-based qHTS; Potency, µM (series often up to 57.9 µM), usual class: inhibitors; actives 1.2% (n = 410,000); AID 1159524; calls by dose curve; tested in HEK293T cells; further: read-out not given here; nearly all actives have a fitted effect of over 45% in size
HCV inhibitor – inhibitors of hepatitis C virus infection; Huh7.5.1 HCVcc-Cre infection, luciferase reporter, 44 h; Potency, µM (top dose mostly 41.8 µM), hits mostly inhibitors; actives 3.4% (n = 340,000); AID 651820; active means well fitted inhibition curve with a large enough effect; inconclusive means small, poorly fitted or top-dose-only effect, or another doubt; inactive means no such curve, though single readings can be large or run the other way
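Infectious HCVcc-Cre (~0.5 moi) was added to cells just after compound, with cells seeded 4 h earlier at 1,000 per well. Luciferase activity after 44 h culture reported infection; substrate was incubated 15 min at room temperature before reading.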
MARV entry inh – inhibitors of Marburg virus binding or cell entry; Marburg virus pseudotyped entry inhibition, cell reporter; Potency, µM (titrated, usually from 37.8 µM), actives largely listed as inhibitors; actives 1.8% (n = 300,000); calls by dose curve; tested in HEK293 cells
LASV entry inh – inhibitors of Lassa virus binding or cell entry | actives 1.2% (n = 300,000) | Lassa virus pseudotype entry inhibition, cell reporter | AID 540256 | Potency, µM (highest dose often 37.9 µM), most hits filed as inhibitors; calls by dose curve; tested in HEK293 cells; further: nearly all actives have a fitted effect of over 50% in size
Each line names hits and unclear results; the compound was inactive in the other large screens.

Cc1ccc(-c2nc(N3CCOCC3)sc2C(=O)N2CCOCC2)cc1	Shiga inhibitor 24
CCC(CC)COC(=O)C(C#N)c1nc2ccccc2nc1N1CCN(CC)CC1 (configuration not stated)	FMDV inh inconclusive, HCV inhibitor inconclusive, MARV entry inh 5.2µM, LASV entry inh inconclusive
CCc1nc(N2CCN(C(=O)c3ccco3)CC2)c2c3c(sc2n1)CCCC3	FMDV inh inconclusive, HCV inhibitor inconclusive, MARV entry inh inconclusive, LASV entry inh inconclusive
CCc1nc(Nc2ccc3c(c2)OCCO3)c2oc3ccccc3c2n1	CHX counter 16.7, HCV inhibitor inconclusive
N#Cc1ccccc1S(=O)(=O)N1CCN(C(=O)Cc2coc3cc(O)ccc23)CC1	HCV inhibitor inconclusive (no result: CHX counter, Shiga inhibitor)
COc1cccc(/C=N/NC(=O)C[n+]2ccccc2)c1O	none
COc1nccc(-c2c(-c3ccc(F)cc3)ncn2C2CCC(O)CC2)n1 (configuration not stated)	none (no result: CHX counter, Shiga inhibitor, HCV inhibitor, MARV entry inh, LASV entry inh)
Cc1ccccc1N1C(S)=C(C#N)C(=O)NC1c1cccs1 (configuration not stated)	none
O=C(CCCN1C(=O)/C(=C/c2cccs2)SC1=S)Nc1ccccc1O	HCV inhibitor inconclusive, MARV entry inh inconclusive
CCCCCc1ccc(-c2ccc(/C=C/C(=O)O)cc2)nc1	CHX counter 44, Shiga inhibitor 55, FMDV inh inconclusive, MARV entry inh inconclusive, LASV entry inh inconclusive
CC1CCC2C(=O)N(c3ccc(NC4CCN(Cc5ccccc5)CC4)c([N+](=O)[O-])c3)C(=O)C2C1 (configuration not stated)	none (no result: LASV entry inh)
Cc1ccc(O)c(NC(=S)NC(=O)/C=C/c2ccccc2)c1	none (no result: MARV entry inh, LASV entry inh)
COc1cccc(NC(=O)C2CCN(S(=O)(=O)c3ccc4c(c3)CC(C)N4C(C)=O)CC2)c1 (configuration not stated)	HCV inhibitor inconclusive (no result: MARV entry inh, LASV entry inh)
CCOC(=O)Cc1csc(NC(=O)c2ccc(Br)s2)n1	CHX counter 32.0, Shiga inhibitor 61.5 (no result: FMDV inh, HCV inhibitor, LASV entry inh)
CN1CCC(n2cnc(-c3ccc(F)cc3)c2-c2ccnc(Nc3ccccc3)n2)CC1	LASV entry inh 16µM (no result: CHX counter, Shiga inhibitor, FMDV inh, HCV inhibitor, MARV entry inh)
O=C(Nc1ccc(-c2cscn2)cc1)C1CCCN(Cc2ccccc2)C1 (configuration not stated)	CHX counter 24.1, HCV inhibitor inconclusive (no result: MARV entry inh, LASV entry inh)
COc1ccc(CNC(=O)[C@H](Cc2c[nH]c3ccccc23)NC(=O)[C@@H]2Cc3ccccc3CN2)cc1	none (no result: MARV entry inh, LASV entry inh)
C=C1C(C)(C)[C@@H]2CC[C@]1(C(=O)Nc1nccs1)C2	none (no result: CHX counter, Shiga inhibitor, FMDV inh, HCV inhibitor, LASV entry inh)
N=C1c2ccccc2CN1NC(=O)c1ccc(F)cc1	none (no result: FMDV inh)
O=C(O)CCCn1cc(NC(=O)COc2ccc(F)cc2F)cn1	none (no result: HCV inhibitor)
Cc1ccccc1OCCn1ccnc1	CHX counter 37.5 (no result: MARV entry inh, LASV entry inh)
COc1ccc(NC(=O)[C@H](Cc2c[nH]c3ccccc23)NC(=O)[C@@H]2Cc3ccccc3CN2)cc1	CHX counter 19.3, HCV inhibitor inconclusive (no result: MARV entry inh, LASV entry inh)
c1ccc(CSc2n[nH]c(-c3ccco3)n2)cc1	CHX counter 20, Shiga inhibitor 81, LASV entry inh inconclusive
CC(=O)OCc1c(C(F)(F)F)nn(C)c1Oc1ccccc1	none
COc1cc(C(=O)NCC(=O)N/N=C/c2cccc(OC(=O)c3ccco3)c2)cc(OC)c1OC	CHX counter 15 (no result: MARV entry inh, LASV entry inh)
Cc1cc(C)c(C#N)c(Sc2nc(C)c([N+](=O)[O-])c(C)c2C#N)n1	FMDV inh 22.4µM (no result: CHX counter, Shiga inhibitor, HCV inhibitor, MARV entry inh, LASV entry inh)
O=C(NC(=S)NCCN1CCOCC1)c1ccc(Cl)cc1	CHX counter 24
Cc1ccc(C(=O)Nc2cccnc2)cc1S(=O)(=O)N1CCCCC1	HCV inhibitor inconclusive, MARV entry inh inconclusive
C/C(=N/NC(=O)c1ccc(Br)o1)C(C)C	CHX counter 30, Shiga inhibitor 79, MARV entry inh inconclusive, LASV entry inh inconclusive
C=CCOc1ccc(/C=N/N2C(=O)C(CC(=O)Nc3ccc(F)cc3F)SC2=NC)cc1 (configuration not stated)	CHX counter 21, Shiga inhibitor 30, MARV entry inh inconclusive, LASV entry inh inconclusive
COC(=O)c1ccc(CSc2nc(N)cc(N)n2)cc1	CHX counter 36, Shiga inhibitor 53
Cc1nc2ccc3nc(NC(=O)c4ccco4)sc3c2s1	MARV entry inh inconclusive (no result: CHX counter, Shiga inhibitor)
COc1ccc(-c2nc3ccccc3n2Cc2ccc(C)cc2)cc1	CHX counter 42, Shiga inhibitor 44, HCV inhibitor inconclusive
CN1C(=O)NC(=O)C2(Cc3ccccc3N3CCOCC32)C1=O (configuration not stated)	none
NC(=O)C1(N2CCCCC2)CCN(c2nc(-c3ccccc3)cs2)CC1	FMDV inh inconclusive, HCV inhibitor inconclusive, MARV entry inh inconclusive
OC(COCc1ccc(Cl)cc1)CN1CCN(CC(O)COCc2ccc(Cl)cc2)CC1 (configuration not stated)	FMDV inh inconclusive, HCV inhibitor 11.2µM, MARV entry inh inconclusive, LASV entry inh inconclusive
COC(=O)c1ccc(C(C(=O)NCc2ccccc2)N(Cc2cccs2)C(=O)c2cnccn2)cc1 (configuration not stated)	MARV entry inh inconclusive
C/C(=N\Nc1ccccc1Cl)c1ccc(-n2ccnc2)cc1	CHX counter 31.4, Shiga inhibitor 99.7, HCV inhibitor inconclusive, LASV entry inh inconclusive
CCOC(=O)c1ccc(NC(=O)CN2C(=O)NC3(CCC(C)CC3)C2=O)cc1 (configuration not stated)	none
Nc1c(Br)cc2c3c(cccc13)-c1ccccc1-2	HCV inhibitor 2.8µM (no result: CHX counter, Shiga inhibitor)
CCS(=O)(=O)c1ncc(Cl)c(C(=O)Nc2ccccc2OC)n1	FMDV inh 3.55µM, HCV inhibitor inconclusive, LASV entry inh inconclusive (no result: Shiga inhibitor)
CC(O)C(NC(=O)OCc1ccccc1)C(=O)NCC(=O)NCC(=O)OCc1ccccc1 (configuration not stated)	none (no result: CHX counter, Shiga inhibitor, HCV inhibitor, MARV entry inh, LASV entry inh)
CCN1CCN(CC(=O)Nc2ccc(OC(F)(F)F)cc2)CC1	HCV inhibitor inconclusive
CCOc1cc(N2CCOCC2)c(OCC)cc1NC(=O)CSc1nccc(C)n1	HCV inhibitor inconclusive, MARV entry inh inconclusive
O=C(CCC(=O)N(CC(=O)NC1CCCC1)c1cccc(F)c1)Nc1nccs1	none
CC(=O)N1CCN=C1SCc1ccc(C(F)(F)F)cc1	none (no result: MARV entry inh, LASV entry inh)
NC(=O)c1ccsc1NC(=O)c1ccc(S(=O)(=O)N2CCCC2)cc1	CHX counter 33.2, Shiga inhibitor 139.2, HCV inhibitor inconclusive (no result: MARV entry inh, LASV entry inh)
CCCCn1cnc2c(cnn2-c2ccc(Cl)cc2)c1=O	CHX counter 11
CC(=NCCN1CCOCC1)c1c(O)n(Cc2ccccc2)c(=O)[nH]c1=O	none
COc1cc(OC)cc(C(=O)NC(=S)Nc2ccc(N3CCCC3)cc2)c1	MARV entry inh inconclusive, LASV entry inh inconclusive
Cn1cc(Cl)c(C(=O)Nc2nc3ccc([N+](=O)[O-])cc3s2)n1	LASV entry inh inconclusive
Cc1ccnc(NC(c2cc(C)ccc2O)c2ccc3cccnc3c2O)c1 (configuration not stated)	MARV entry inh inconclusive, LASV entry inh inconclusive (no result: CHX counter, Shiga inhibitor, HCV inhibitor)
O=C(CSc1nc2[nH]ncc2c(=O)[nH]1)Nc1nccs1	none (no result: FMDV inh, HCV inhibitor, MARV entry inh, LASV entry inh)
CN(C)C=NC(=O)c1cc(C(=O)c2ccccc2Cl)c[nH]1	none

Screening results (PubChem)
